Reference: PubChem BioAssay (NCATS)
Results filed as inconclusive are left out. Entries that show only a call come without a potency. Activity calls are given as the source filed them. Calls come from the whole dose curve; as a rule, active = well fitted cell-killing curve with a large enough effect; inconclusive = small, poorly fitted or top-dose-only effect; inactive = flat fitted curve, though single readings scatter.

Experiment: Cell Viability - LYMP2-021 (AID 974);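 note: compound exposure lasts 24 hours at 37 °C; nearly all actives have a fitted effect of over 55% in size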
Conditions: LYMP2-021 lymphoblastoid cells viability; series mostly up to 92.2 µM
From the text: NIH Chemical Genomics Center [NCGC]
NIH Molecular Libraries Screening Centers Network [MLSCN]
National Institutes of Environmental Health Sciences [NIEHS]
National Toxicology Program [NTP]
We have developed a 1536-well cell-based assay for quantitative high throughput screening (qHTS) against a number of cell lines to determine in vitro cytotoxicity of small molecules. This particular assay uses a human lymphoblastoid cell line (LYMP2-021) purchased from Coriell Institute for Medical Research.
NCGC Assay Protocol Summary:
The CellTiter-Glo luminescent cell viability assay (Promega) is a homogeneous method to measure the number of viable cells in culture. The end point readout of this assay is based on quantitation of intracellular ATP, an indicator of metabolic activity, using the luciferase reaction. Luciferase catalyzes the oxidation of beetle Luciferin to oxyluciferin and light in the presence of ATP. The luminescent signal is proportional to amount of ATP present.
Using the CellTiter-Glo luminescent cell viability assay, the amount of cellular ATP was measured in the lymphoblastoid cell line with complete culture medium following compound treatment for 24 hours. The assay was performed in opaque white Kalypsys 1536-well plates. In the screen, tetraoctylammonium bromide was used as positive control. Library compounds were measured for their ability to cause acute toxicity in the cell line, as reflected by a decrease in intracellular ATP levels, in a concentration-dependent manner. […] AC50 values were determined from concentration-response data modeled with the standard Hill equation.
qHTS protocol for CellTiter Glo lymphoblastoid cellular assay
[Step] [Parameter] [Value] [Description]
1. Reagent; 5 uL; 2500 lymphoblastoid cells/well
2. Time; 5 hr; 37 C incubation
4. Controls; 23 nL; Tetraoctylammonium bromide 6.4pM to 92 uM
5. Time; 24 hr; 37 C incubation
6. Reagent; 5 uL; CellTiter Glo reagent
7. Time; 30 min; Room Temperature
8. Detection; Luminescence; Viewlux plate reader
Keywords: cell viability, cytotoxicity, lymphoblastoid cell line, luminescence, NTPHTS, NTPHTS_NCGC, NIEHS, DSSTox, MLSMR, MLSCN, NIH Roadmap, qHTS, NCGC

Structure (SMILES)	Potency
Cc1c(N)cccc1[N+](=O)[O-]	inactive
Cc1cc(C)cc([N+](=O)[O-])c1	inactive
CC(=C/C=C/C(C)=C/C=C/C=C(C)/C=C/C=C(C)/C=C/C(=O)O)/C=C/C(=O)O	inactive
Cc1c(N)cccc1N	inactive
O=C(O)/C=C/C(=O)O	inactive
c1ccc(Oc2ccccc2)cc1	inactive
O=[N+]([O-])c1cccc(Cl)c1	inactive
NC(=O)c1ccccc1[N+](=O)[O-]	inactive
COc1ccc(N=[N+]([O-])c2ccc(OC)cc2)cc1	inactive
O=C1NC(=O)c2cc([N+](=O)[O-])ccc21	inactive
CO[Si](CCCNCCC[Si](OC)(OC)OC)(OC)OC	inactive
CC(C)Nc1ccccc1	inactive
CCCCCCCCC/C=C/CC1CC(=O)OC1=O (stereo not given)	inactive
ClCCl	inactive
CSc1ccc(C=O)cc1	inactive
Cc1ccc2nc(-c3ccc(N)cc3)sc2c1S(=O)(=O)O	inactive
NC(=S)NNC(N)=S	inactive
CN(C)c1cccc(O)c1	inactive
CCC1CO1 (stereo not given)	inactive
O=C1OC(=O)c2cc([N+](=O)[O-])ccc21	inactive

Structure (SMILES)	Potency
CC1CCCO1 (stereo not given)	inactive
Cc1ccc(Cl)cc1	inactive
O=C(O)c1ccc(Cl)c(Cl)c1	inactive
CC(C)=C1CCC(C)CC1=O (stereo not given)	inactive
C=C(C)C(=O)OCCCCCC	inactive
S=C([S-])NCCNC(=S)[S-].[Zn+2]	inactive
Cc1cccc(C)c1O	inactive
CCC(C)(C)C(=O)O	inactive
Cc1ccccc1C=O	inactive
O=[N+]([O-])c1ccc(Cl)cc1Cl	inactive
O=C(O)c1cccc(Cl)c1Cl	inactive
Cc1cc([N+](=O)[O-])ccc1N	inactive
C=C(C)C(=O)OCCCCCCCCCC	inactive
C=CCCCCCCC=C	inactive
O=C(O)CNC(=O)c1ccc(CO)o1	inactive
O=[N+]([O-])c1cc(C(F)(F)F)ccc1Cl	inactive
COC(=O)c1ccccc1	inactive
CCOc1ccccc1N	inactive
Nc1nc(-c2ccccc2)cs1	inactive
C=CCCC	inactive
